# Sampled rows, rich in hits. Any-hit rate of the full collection: about 19%.
# TDP1 cell noCPT: qHTS for Inhibitors of human tyrosyl-DNA phosphodiesterase 1 (TDP1): qHTS in cells in absence of CPT; DT40 Tdp1-/- hTDP1 cells, no CPT, ATP luminescence, 48 h; Potency, µM (highest dose often 46.2 µM), for the others: at the highest dose activity change, negative = growth inhibition, most hits filed as inhibitors; 420,000 tested, 15% active; AID 686978, 2013; also: nearly all actives have a fitted effect of over 55% in size
#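 Readout: luminescence from CellTiter-Glo after 30 min in the dark at RT. Cells: DT40 Tdp1-/- with stable hTDP1, 400/well. Exposure: compounds alone, ≥48 hr, 37 °C.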
# RORg inh: qHTS for inhibitors of ROR gamma transcriptional activity. Drosophila S2 Gal4-RORgamma UAS-luciferase reporter, 20 h. Potency, µM (doses to about 53.6 µM), for inactives: top-dose activity change, negative = inhibition, hits mostly inhibitors. 310,000 tested, 5.4% active; also: nearly all actives have a fitted effect of over 60% in size
# Target sequence (P51450 whole entry, looked up, the tested form may be a part): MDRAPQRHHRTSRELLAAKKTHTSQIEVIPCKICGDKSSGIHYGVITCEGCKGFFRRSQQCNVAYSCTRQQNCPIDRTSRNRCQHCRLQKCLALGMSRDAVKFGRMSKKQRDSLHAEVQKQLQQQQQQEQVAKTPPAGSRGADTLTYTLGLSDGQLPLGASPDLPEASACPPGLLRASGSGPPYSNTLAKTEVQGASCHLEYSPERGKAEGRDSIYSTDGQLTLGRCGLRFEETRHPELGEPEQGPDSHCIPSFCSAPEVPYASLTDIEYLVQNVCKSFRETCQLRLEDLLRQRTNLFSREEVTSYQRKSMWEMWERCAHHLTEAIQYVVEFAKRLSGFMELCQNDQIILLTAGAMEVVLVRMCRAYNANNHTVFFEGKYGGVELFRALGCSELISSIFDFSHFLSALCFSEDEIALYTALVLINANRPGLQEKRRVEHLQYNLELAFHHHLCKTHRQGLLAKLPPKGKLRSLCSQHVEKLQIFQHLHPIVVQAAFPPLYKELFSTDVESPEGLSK
#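 Drosophila Schneider cells stably carrying a metallothionein-driven Gal4 DBD–ROR gamma fusion and a UAS-Photinus luciferase reporter were exposed to compound for 1 hr, then induced with copper sulfate (700 uM final) for 20 hr at ambient temperature before luminescence reading.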
# DT40 TDP1 CPT: qHTS for Inhibitors of human tyrosyl-DNA phosphodiesterase 1 (TDP1): qHTS in cells in presence of CPT | chicken DT40 Tdp1-/-;hTDP1 cells + 20 nM CPT, ATP luminescence, 48 h | 420,000 tested, 12% active | Potency, µM (doses to about 46.2 µM), for inactives: top-dose activity change, negative = growth inhibition, hits mostly inhibitors; also: nearly all actives have a fitted effect of over 55% in size
#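 Chicken DT40 Tdp1-/- cells complemented with human TDP1, 400 cells/well, exposed to compounds plus 20 nM camptothecin for at least 48 h at 37 C; viability read as ATP content by CellTiter-Glo luminescence.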
# Gal4-VP16 FLuc: VP16 counterscreen qHTS for inhibitors of ROR gamma transcriptional activity | Drosophila S2 Gal4-VP16 UAS-luciferase, luminescence, 20 h | Potency, µM (series often up to 53.6 µM), inactives show at the highest dose activity, negative = inhibition, hits mostly inhibitors | 310,000 tested, 3.5% active | AID 2546, 2010;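 also: Gal4-VP16 expression switched on by copper sulfate through the metallothionein promoter; nearly all actives have a fitted effect of over 50% in size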
# TDP1 block: qHTS Assay for Inhibitors of Tyrosyl-DNA Phosphodiesterase (TDP1) | Tyrosyl-DNA phosphodiesterase 1 (Homo sapiens), Q9NUW8 | recombinant TDP1, AlphaScreen DNA substrate cleavage | Potency, µM (doses to about 130 µM), for inactives: top-dose activity change, negative = inhibition, usual class: inhibitors | 350,000 tested, 0.28% active | AID 485290, 2010; also: nearly all actives have a fitted effect of over 40% in size
#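 Enzyme-compound mixtures sat 15 min at room temperature, followed by a 5 min reaction with 15 nM final substrate and 10 min with AlphaScreen beads. Recombinant human Tdp1 was used at 1 nM final.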
# * marks the source's active call; other numbers are inactive results; u = inconclusive; x = not tested or not shown; [ ] = remark or other dose. Calls follow the shape of the dose curve; as a rule, active = well fitted curve in the direction sought with a large enough effect; inconclusive = small, poorly fitted or top-dose-only effect, or another doubt; inactive = no such curve, though single readings can be large; an effect the other way counts as inactive or inconclusive. % is scaled to controls: 0 for no effect and ±100 for the full control effect; potency is read from the fitted curve at half-maximal effect.
SMILES,TDP1 cell noCPT,RORg inh,DT40 TDP1 CPT,Gal4-VP16 FLuc,TDP1 block
C=CCN(c1ccccc1OC)S(=O)(=O)c1cccc(C(=O)OCC(=O)c2c[nH]c3ccccc23)c1,23µM*,-9%[10 µM],u,-11%,1%
COC(=O)c1cnc(N2CCN(c3ccccc3F)CC2)c2ccccc12,16µM*,x,u,x,0%
COc1ccc(NS(=O)(=O)c2ccc(-c3cnc(C4CC4)o3)cc2)cc1OC,1.6µM*,u,2.1µM*,7.1µM*,7%
O=C(Nc1ccc(CN2CCCCC2)cc1)c1sc2ccccc2c1Cl,16µM*,-8%,13µM*,0%,2%
Cc1ccc(Cc2c(C)nn(-c3nc(C)c(C(=O)N4CCCCC4C)s3)c2C)cc1 (stereo not given),15µM*,x,u,x,6%
COc1ccc(NC(=O)COC(=O)c2ccc(S(=O)(=O)N(C)c3ccccc3OC)cc2)cc1,19%,x,-4%,x,x
CC(C)CN(C(=O)COC(=O)CCc1nc2ccccc2s1)c1c(N)n(Cc2ccccc2)c(=O)[nH]c1=O,u,x,16µM*,x,-14%[0.505 µM]
COc1ccc(C(CNC(=O)c2ccc(NS(=O)(=O)c3ccc(F)c(C)c3)cc2)N2CCCC2)cc1 (stereo not given),u,x,-19%,x,x
COc1ccc(C(CC(=O)O)NC(=O)c2ccccc2[N+](=O)[O-])cc1 (stereo not given),0%,14%,-5%,-1%,x
CCc1noc(C)c1C(=O)Nc1sc(C(=O)N(C)C)c(C)c1C#N,0%,x,-10%,x,x
COC(=O)c1ccc(C(NC(=O)OCc2ccccc2)/C(=C/[C@@H](C)C(=O)NCc2ccc(C)o2)c2cccnc2)cc1 (stereo not given in full),x,7%,x,-4%,8%
CCOc1ccccc1NS(=O)(=O)c1cc(-c2cnc(C3CC3)o2)ccc1C,u,x,-20%,x,6%
NC(=NCc1ccccc1)NC(=O)c1nc(Cl)c(N)nc1N,23µM*,-12%,10µM*,6%,11%[56.1 µM]
O=[N+]([O-])c1cccc(Nc2c([N+](=O)[O-])ccc3nonc23)c1,u,-15%,-11%,0%,x
COc1ccccc1/C=C/CN1CCCCC1,11%,5%,4%,-10%,x
CCO[C@@H]1OC(C(=O)N2CCOCC2)=C[C@H](C2CCCCC2)[C@H]1CCCO,-7%,28%,1%,11%,3%
CC(C)NC(=O)c1ccc2c(c1)N(Cc1cccc(Cl)c1)C(=O)c1ccccc1S2=O (stereo not given),u,x,21µM*,x,4%
CNC(=S)N1CCC(n2cnc3ccccc32)CC1,3%,-20%,9%,1%,6%
Nc1cc(N)cc(N)c1,4.5µM*,x,4.5µM*,x,x
Cc1nc(-n2nc(C)c(Cc3ccc4c(c3)OCO4)c2C)sc1C(=O)Nc1cccc(Cl)c1,16µM*,x,u,x,-13%
COCCNc1nc(Oc2cccc(NC(C)=O)c2)c2sccc2n1,-23%,x,u,x,x
Cc1ccc(C(=O)OCC(=O)N2CCC(C)CC2)cc1S(=O)(=O)N1CCCCC1,u,2%,-14%,0%,0%
COc1ccccc1-n1cnc2sc(C)c(C)c2c1=O,2%,-6%,-16%,-17%,x
O=C(Nc1cccc(Cl)c1)c1nc[nH]c1C(=O)Nc1ccccc1F,7.3µM*,x,4.1µM*,x,x
Cc1ccc(C)c(Nc2nc3ccccc3[nH]2)c1,-28%,x,-2%,x,x
SMILES,TDP1 cell noCPT,RORg inh,DT40 TDP1 CPT,Gal4-VP16 FLuc,TDP1 block
COCCn1c(SCc2cccnc2)nnc1-c1c[nH]c2ccccc12,0%,-33%,-1%,-6%,-5%
CCO[C@H]1OC(C(=O)NCc2nc3ccccc3[nH]2)=C[C@@H](C2CCCCC2)[C@@H]1CCCO,15µM*,32%,13µM*,4%,5%
COc1ccc(-c2cccc(C3CC=CC4C3C(=O)N(Cc3ccccc3)C4c3ccc(C(F)(F)F)cc3)c2)cc1 (stereo not given),15µM*,-3%,u,-5%,10%
COc1cc(/C(C)=N\NC(=O)CSc2nc3ccccc3n2C)ccc1O,u,2%,u,-10%,6%
CCOC(=O)Cc1csc(NC(=O)/C=C/c2ccc(OC)cc2)n1,21µM*,u,10µM*,u,3%
NNC(=O)COc1cccc2cccnc12,-15%,u,4%,-1%,4%
CCn1ncc(C2=NOC(C(=O)NCc3ccc(OC)cc3)C2)c1C (stereo not given),u,-5%,16µM*,-4%,6%
CCCCN1C[C@H](CSC)[C@@H](CC(=O)NC)C1=O,-7%,x,-20%,x,x
O=C(NNS(=O)(=O)c1ccccc1)c1cnn(-c2ccccc2)c1-n1cccc1,12µM*,2%,8.2µM*,11%,3%
Cc1cc2nc(-c3ccc[nH]c3=O)n(Cc3cccc(F)c3)c2cc1C,0%,43%,-13%,11%,x
O=C(COC(=O)c1ccc(F)c(S(=O)(=O)N2CCOCC2)c1)c1ccc(Cl)cc1,-5%,x,-11%,x,0%
CCOC(=O)c1csc(NC(=O)CC2CCCC2)n1,-15%,11µM*,-11%,-20%,1%
O=C(Nc1cc(=O)[nH]c2nc(-c3ccccc3)nn12)c1ccccc1Cl,12µM*,21%,-20%,-18%,3%
CN1CCN(/C=N/c2c(C#N)cnn2C)CC1,-7%,-18%,-1%,-6%,-2%
CN(C)S(=O)(=O)N1CCC(Oc2cccc(C(=O)N3CCCCCC3)c2)CC1,u,22%,u,-2%,6%
Cc1ccc(-n2c(C)nc3c(cnn3-c3ccccc3Cl)c2=O)cc1C,-27%,30%,-9%,10%,5%
Cc1cccc(-n2ncc3c(N4CCCCCC4)ncnc32)c1,21µM*,x,u,x,10%
COc1ccc(N2CCN(C(=O)c3ccc(F)cc3)CC2)c([N+](=O)[O-])c1,21µM*,u,-13%,u,5%
COc1ccc(Cc2c(-c3cccc(Cl)c3)nc3ccc(C)cn23)c(C)c1,21µM*,x,16µM*,x,x
COC(=O)c1ccc2nc(C)cc(Nc3ccc(O)cc3)c2c1,15µM*,x,21µM*,x,x
COc1ccc2cc(/C=N/NC(=O)c3ccc(CN(c4cccc(Cl)c4Cl)S(C)(=O)=O)cc3)c(Cl)nc2c1,15µM*,0%,18µM*,u,3%
CCCCCCOc1ccc(/C=C/C(=O)Nc2sc3c(c2C(=O)OC)CCC3)cc1OC,4.1µM*,x,7.3µM*,x,-7%[12.3 µM]

# Source: PubChem BioAssay
